{"source": "PubChem BioAssay AID504834", "about": "(National Center for Advancing Translational Sciences (NCATS), 2011)", "note": "Where “and” joins values, the source holds several entries; their conditions need not be identical. Equal values may be shown once. About 22,000 (6.9%) of roughly 320,000 compounds were called active. Another 27% or so got no clear call; they are omitted. The call rests on the fitted dose curve; in most records, active means well fitted inhibition curve with a large enough effect; inconclusive means small, poorly fitted or top-dose-only effect, or another doubt; inactive means no such curve, though single readings can be large or run the other way. Many of the other results were omitted from the sample, so actives are more common in it than they were. Some structures have more than one record in an assay (separate samples or runs), and their calls can disagree. On the % scale 0 is the no-effect control and ±100 the full control effect; potency means the concentration at half of the fitted maximal effect."}
{"assay": "Primary qHTS for delayed death inhibitors of the malarial parasite plastid, 96 hour incubation", "details": "P. falciparum luciferase reporter growth; series mostly up to 28.7 µM; activity change, negative = inhibition: at the top concentration", "text": "The goal of this screen is to discover new antimalarial compounds that act by inhibiting the development of the apicoplast in the malarial parasite Plasmodium falciparum. The biochemical processes that make this organelle essential for erythrocytic stage parasites are not well understood. However, antibiotics such as azithromycin and tetracycline, which target the apicoplast translational machinery, have a potent antimalarial effect.\nWe have developed a cell-based assay that measures parasite growth based on the expression of an integrated copy of a firefly luciferase reporter. To detect small molecules that cause this \"delayed death\" phenotype, erythrocytes infected with the luciferase-expressing parasites were incubated with compounds for either one or two generations, corresponding to 48 and 96 hours, respectively. Compounds that inhibit parasite growth in the second generation, but not the first, should be enriched in antimalarials that target the apicoplast. Growth inhibition is detected by a decrease in luciferase activity.\nAssay Provider: David Fidock and Eric Ekland, Columbia University\nKeywords: NIH Roadmap, MLPCN, MLI, MLSMR, qHTS, NCGC, qHTS, malaria, luciferase, viability\nFour microliters of infected erythrocytes (2% hematocrit, 0.05% parasitemia final concentration) in culture medium were dispensed and the plates incubated for 96 hours at 37 C in 5% CO2. Two microliters of luciferase detection reagent was added and luminescence was detected by a ViewLux (PerkinElmer) reader."}
{"smiles": "O=C(O)CCCC(=O)Nc1ccc(Oc2cccc(C(F)(F)F)c2)nc1", "activity change, negative = inhibition": "-3.37% (inactive)"}
{"smiles": "O=C1CN(C(=O)c2ccccc2F)C(c2ccc(F)cc2)c2cc(F)ccc2N1", "note": "(configuration not stated)", "activity change, negative = inhibition": "13% (inactive)"}
{"smiles": "O=C(CCc1nnc2ccc(NCc3ccccc3Cl)nn12)NCC1CCN(C2CCCC2)C1", "note": "(configuration not stated)", "Potency": "5.22 µM (active)"}
{"smiles": "COc1cccc(Nc2nnc(SCC(=O)N3CC(=O)Nc4ccccc43)s2)c1", "Potency": "4.65 µM (active)"}
{"smiles": "CCOC(=O)c1ccc(NC(=O)c2ccc(NC(=O)C3CCCO3)cc2)cc1", "note": "(configuration not stated)", "activity change, negative = inhibition": "-3.56% (inactive)"}
{"smiles": "CS(=O)(=O)N(CC(=O)N1CCCC1)Cc1ccccc1", "activity change, negative = inhibition": "11.3% (inactive)"}
{"smiles": "COc1ccccc1C(=O)NC(CCSC)C(=O)N1CCN(C(C)=O)CC1", "note": "(configuration not stated)", "activity change, negative = inhibition": "31.3% (inactive)"}
{"smiles": "OC(COc1ccc(F)cc1Cl)CN1CCc2ccccc2C1", "note": "(configuration not stated)", "activity change, negative = inhibition": "5.53% (inactive)"}
{"smiles": "CCCc1nc2c(C)cc(-c3nc4ccccc4n3C)cc2n1Cc1ccc(-c2ccccc2C(=O)O)cc1", "Potency": "1.51 µM (active)"}
{"smiles": "O=C1c2ccccc2C(=O)N1c1cccc2ccccc12", "activity change, negative = inhibition": "10.7% (inactive)"}
{"smiles": "COc1ccc(C2=NN(C(=O)CCC(=O)O)C(c3cccs3)C2)cc1OC", "note": "(configuration not stated)", "activity change, negative = inhibition": "23.4% (inactive)"}
{"smiles": "COc1ccc(C(=O)C2CCCN(Cc3cccn3-c3ccccn3)C2)c(C)c1", "note": "(configuration not stated)", "activity change, negative = inhibition": "-17.5% (inactive)"}
{"smiles": "Cc1n[nH]c(=O)c2c(NC(=O)CSc3cc(Cl)ccc3Cl)oc(C)c12", "activity change, negative = inhibition": "11.3% (inactive)"}
{"smiles": "CC(C)[C@H](NC(=O)N1CCn2c1nc1ccccc12)C(=O)NC1CC1", "activity change, negative = inhibition": "-13% (inactive)"}
{"smiles": "O=C(CSc1nc2[nH]c(=O)[nH]c(=O)c2s1)Nc1cccc(F)c1", "activity change, negative = inhibition": "1.82% (inactive)"}
{"smiles": "Cc1ccc(S(=O)(=O)N(CC(O)CN2C(=O)NC(C)(C)C2=O)c2cccc([N+](=O)[O-])c2)cc1", "note": "(configuration not stated)", "activity change, negative = inhibition": "3.55% (inactive)"}
{"smiles": "CCn1c(SCC(=O)N/N=C/c2ccccc2OCC(=O)O)nnc1-c1ccc(C(C)(C)C)cc1", "activity change, negative = inhibition": "2.33% (inactive)"}
{"smiles": "CCOC(=O)CN1CC23C=CC(O2)C(C(=O)Nc2ccc(F)cc2)C3C1=O", "note": "(configuration not stated)", "activity change, negative = inhibition": "88.1% (inactive)"}
{"smiles": "O=C(/C=C/c1ccc(Cl)c([N+](=O)[O-])c1)c1cccnc1", "activity change, negative = inhibition": "18.1% (inactive)"}
{"smiles": "CC(=O)N(CC(O)CO)c1c(I)c(C(=O)NCC(O)CO)c(I)c(C(=O)NCC(O)CO)c1I", "note": "(configuration not stated)", "Potency": "inactive and 13.5 µM (active)"}
{"smiles": "COc1cc(NC(=S)N2CCCC(C)C2)cc(OC)c1OC", "note": "(configuration not stated)", "Potency": "10.4 µM (active)"}
{"smiles": "COc1cccc(C(=O)Nc2ccc(N3CCN(C(=O)c4ccco4)CC3)cc2)c1", "activity change, negative = inhibition": "15.5% (inactive)"}
{"smiles": "CC(C)c1ccc(C(=O)OC2CCOC2=O)cc1", "note": "(configuration not stated)", "activity change, negative = inhibition": "0% (inactive)"}
{"smiles": "COc1ccc(CCn2c(=N)c(C(=O)NCc3ccco3)cc3c(=O)n4cccc(C)c4nc32)cc1", "Potency": "0.586 µM (active)"}
{"smiles": "COc1cccc(C(=O)CC(=O)C(=O)Nc2ccc([N+](=O)[O-])cc2C)c1", "activity change, negative = inhibition": "7.8% (inactive)"}
{"smiles": "CCOc1ncccc1C(=O)NCCc1ccc(OC)cc1", "activity change, negative = inhibition": "-2.75% (inactive)"}
{"smiles": "CCOc1cc(C(C(=O)NCC2CCCO2)N(C(=O)Cn2nnc3ccccc32)c2cccc(OC)c2)ccc1O", "note": "(configuration not stated)", "activity change, negative = inhibition": "-1.12% (inactive)"}
{"smiles": "CC1CCN(C(=O)CCNC(=O)c2ccccc2)CC1", "activity change, negative = inhibition": "0% (inactive)"}
{"smiles": "O=C(/C=C\\c1cn(-c2ccccc2)nc1-c1cccs1)N1CCOCC1", "Potency": "10.4 µM (active)"}
{"smiles": "COc1ccc(-n2nc(C(=O)NCC(=O)N3CCC(C(N)=O)CC3)c3ccccc3c2=O)cc1OC", "activity change, negative = inhibition": "32% (inactive)"}
{"smiles": "Cc1cc(C)n(-c2nc(C(F)(F)F)nc3ccccc23)n1", "activity change, negative = inhibition": "14% [at 5.75 µM] (inactive)"}
{"smiles": "O=C(CN1C(=O)S/C(=C\\c2ccccc2Cl)C1=O)NC1C=CS(=O)(=O)C1", "note": "(configuration not stated)", "activity change, negative = inhibition": "3.43% (inactive)"}
{"smiles": "COCCCNC(=O)Cc1ccc(-n2c(C)nc3cccnc32)cc1", "activity change, negative = inhibition": "58.7% (inactive)"}
{"smiles": "O=C(O)c1cccc2c1C(=O)N(C1CCCC1)C2", "activity change, negative = inhibition": "5.46% (inactive)"}
{"smiles": "COc1ccc(COC(=O)c2ccc(Cl)c(S(=O)(=O)N3CCOCC3)c2)cc1F", "Potency": "14.7 µM (active)"}
{"smiles": "O=[N+]([O-])c1cccc(Nc2c3ccccc3nc3ccccc23)c1", "activity change, negative = inhibition": "-0.0462% (inactive)"}
{"smiles": "O=C(NCc1ccccn1)c1c(O)c2c([nH]c1=O)CCCC2", "Potency": "7.38 µM (active)"}
{"smiles": "Cn1nc(-c2ccccc2)c(-c2nc(-c3ccc(Cl)cc3)no2)c1Cl", "activity change, negative = inhibition": "13.6% (inactive)"}
{"smiles": "COC(=O)c1cn(CC(=O)NCc2cccs2)c2ccccc12", "Potency": "13.1 µM (active)"}
{"smiles": "COc1cc(-c2c(-c3ccc4c(c3)OCO4)noc2C)ccc1F", "activity change, negative = inhibition": "-10.2% (inactive)"}
{"smiles": "Cn1c(=O)[nH]c(=O)c2c1nc(N1CCCCCC1)n2CC(=O)c1ccccc1", "activity change, negative = inhibition": "-12.3% (inactive)"}
{"smiles": "Cc1ccc(-c2nc(CSCC(=O)NC3CCN(Cc4ccccc4)CC3)c(C)o2)cc1", "activity change, negative = inhibition": "-10.5% (inactive)"}
{"smiles": "NC(=O)COc1ccccc1C(=O)NC12CC3CC(CC(C3)C1)C2", "activity change, negative = inhibition": "27.2% (inactive)"}
{"smiles": "COc1ccc(-c2nn(-c3ccccc3)cc2/C=C\\C(=O)Nc2ccc(C(=O)O)cc2)cc1", "activity change, negative = inhibition": "23.8% (inactive)"}
{"smiles": "CCOc1c(OC)cccc1C(=O)NCC1(c2ccccc2)CCCC1", "activity change, negative = inhibition": "8.63% (inactive)"}
{"smiles": "CN(C)c1nc(NN)nc(Nc2ccc(F)cc2)n1", "activity change, negative = inhibition": "1.79% (inactive)"}
{"smiles": "CC(C)c1ccc(C2C(C(=O)c3ccco3)=C(O)C(=O)N2CC2CCCO2)cc1", "note": "(configuration not stated)", "activity change, negative = inhibition": "-16% (inactive)"}
{"smiles": "NC(=O)NC(CC(=O)NNC(=O)c1ccccn1)c1ccc(Cl)cc1", "note": "(configuration not stated)", "activity change, negative = inhibition": "-1.93% (inactive)"}
{"smiles": "Cc1onc(-c2ccccc2)c1C(=O)N=C(N)c1ccc(Cl)cc1", "activity change, negative = inhibition": "-3.39% (inactive)"}
{"smiles": "Cc1c(C(=O)N/N=C/c2ccccc2)[nH]c2c([N+](=O)[O-])cccc12", "activity change, negative = inhibition": "0% (inactive)"}
{"smiles": "CCn1c(SCC(=O)Nc2ccccc2F)nc2c(c1=O)SC(C)C2", "note": "(configuration not stated)", "Potency": "11.7 µM (active)"}
{"smiles": "CC(NC(=O)C(C)(C)C)C(c1cccs1)N1CCN(Cc2ccccc2)CC1", "note": "(configuration not stated)", "activity change, negative = inhibition": "-2.32% (inactive)"}
